This is a sample that favours compounds with a hit; in the whole collection about 19% have one here.
DT40 TDP1 no CPT: qHTS for Inhibitors of human tyrosyl-DNA phosphodiesterase 1 (TDP1): qHTS in cells in absence of CPT. AID 686978, 2013. DT40 Tdp1-/- hTDP1 cells, no CPT, ATP luminescence, 48 h. 420,000 compounds, 15% hits. Potency, µM (doses to about 46.2 µM), for the others: at the top dose activity change, negative = growth inhibition, most hits filed as inhibitors; note: potency is the fitted concentration of half-maximal effect; nearly all actives have a fitted effect of over 55% in size
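Cells were dispensed at 400 per well, compounds added by pin tool, plates incubated ≥48 hr at 37 °C, then CellTiter-Glo added for 30 min at room temperature before luminescence reading. Line: DT40 Tdp1-/- complemented with hTDP1; camptothecin omitted.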
TDP1 cell CPT: qHTS for Inhibitors of human tyrosyl-DNA phosphodiesterase 1 (TDP1): qHTS in cells in presence of CPT | 420,000 compounds, 12% hits | AID 686979, 2013 | Potency, µM (highest dose often 46.2 µM), inactives show top-dose activity change, negative = growth inhibition, hits mostly inhibitors | chicken DT40 Tdp1-/-;hTDP1 cells + 20 nM CPT, ATP luminescence, 48 h; note: potency is the fitted concentration of half-maximal effect; nearly all actives have a fitted effect of over 55% in size
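Cell growth measured by CellTiter-Glo luminescence after a minimum 48 h, 37 C compound exposure with 20 nM CPT in Tdp1-knockout DT40 cells stably expressing hTDP1, seeded 400/well; qHTS titration format.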
HT1080 IDH1KD tx: qHTS for induction of synthetic lethality in tumor cells producing 2HG: qHTS for the HT-1080-IDH1KD cell line | HT-1080 IDH1 knockdown viability, ATP luminescence, 48 h | Potency, µM (series often up to 46.1 µM), without a hit: top-dose activity, negative = toxicity, hits mostly cytotoxic | 360,000 compounds, 2% hits | AID 686971, 2013;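 note: potency is the fitted concentration of half-maximal effect; 0% = DMSO wells and -100% = cell-free medium wells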
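Viability of IDH1-knockdown HT-1080 fibrosarcoma cells was assessed by CellTiter-Glo after 48 h at 37 °C with titrated compound; concentration-effect curves were classified by fit quality and response size.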
HT1080-NT tox: qHTS for induction of synthetic lethality in tumor cells producing 2HG: qHTS for the HT-1080-NT fibrosarcoma cell line. HT-1080-NT fibrosarcoma viability, CellTiter-Glo ATP luminescence, 48 h. Potency, µM (titrated, usually from 46.1 µM), inactives show at the top dose activity, negative = less viability, actives largely listed as cytotoxic. 360,000 compounds, 1.6% hits;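 note: NT is the 2HG producing partner of a matched IDH1 knockdown line; potency is the fitted concentration of half-maximal effect; 0% = DMSO-treated cells and -100% = media-only wells without cells; nearly all actives have a fitted effect of over 55% in size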
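Read-out is CellTiter-Glo luminescence after 10 minutes at room temperature, following 48 hours' compound treatment of HT-1080-NT cells (750 cells/well, RPMI, 5% FBS, 37 degrees C).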
IL1B secr inh: qHTS for Inhibitors of Inflammasome Signaling: IL-1-beta AlphaLISA Primary Screen; activity change, % at 57.5 µM; THP-1 LPS/ATP IL-1B secretion, AlphaLISA, 16 h; stronger effect = lower value; AID 743279, 2014; 360,000 compounds, 4.7% hits; in the data active = activity change below about -50%; inconclusive = mostly about -30% to -49%
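THP-1 cells pretreated 1 hr with compounds (up to 57.5 uM final), then stimulated with LPS (250 ng/mL final) plus ATP (1.25 mM final); secreted IL-1B measured by AlphaLISA after 16 hr, decreased signal indicating inhibition.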
ELG1 DNA repair: qHTS screen for small molecules that inhibit ELG1-dependent DNA repair in human embryonic kidney (HEK293T) cells expressing luciferase-tagged ELG1; HEK293T ELG1-luciferase reporter, luminescence, 16 h; DNA damage induced by 5-fluorouridine; Potency, µM (titrated, usually from 46.1 µM), inactives show top-dose activity change, negative = inhibition, usual class: inhibitors; 330,000 compounds, 2.3% hits; note: potency is the fitted concentration of half-maximal effect; nearly all actives have a fitted effect of over 55% in size
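Step one: seed 2,000 cells per well. Step two: pin-transfer compound or DMSO alongside 5-fluorouridine. Step three: incubate 16 hr, 37 °C, 5% CO2. Step four: add ONE-Glo, wait 30 min, read luminescence.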
The depositor's hits bear a star; ? = inconclusive; · = no result shown; [ ] = remark or other dose. Unless noted, calls come from the whole dose curve; as a rule, active = well fitted curve in the direction sought with a large enough effect; inconclusive = small, poorly fitted or top-dose-only effect, or another doubt; inactive = no such curve, though single readings can be large; an effect the other way counts as inactive or inconclusive. Unless noted, % is set by controls: 0 for no effect and ±100 for the full control effect.

SMILES	DT40 TDP1 no CPT	TDP1 cell CPT	HT1080 IDH1KD tx	HT1080-NT tox	IL1B secr inh	ELG1 DNA repair
CCCSc1ccc([C@@H]2[C@H]3C(=O)N(CC)C(=O)[C@H]3[C@]3(C(=O)OC)CCCCN23)cc1OC	?	?	1%	2%	-6	-23%
CCC1(C)NC(=O)N(CC(=O)N2N=C(c3ccccc3)CC2c2ccc(OC)cc2)C1=O (stereo not drawn)	-9%	11%	-8%	-1%	-2	-12%
CCOC(=O)N1CCN(Cc2ccccc2Cl)CC1	-11%	0%	14%	23%	14	·
Cc1ccnc(SCC(=O)N2CCN(C(c3ccccc3)c3ccccc3)CC2)n1	16µM*	23µM*	14%	3%	-9	?
CC(=O)Nc1cccc(-c2ccnc3c2CC(C)(C(=O)NCCc2ccccc2)O3)c1 (stereo not drawn)	4.6µM*	5.8µM*	?	?	104	·
CCCC(=O)N1CCC1(C)C(=O)Nc1cc(-c2ccccc2)nn1C (stereo not drawn)	-74%	?	-14%	-2%	92	·
COc1cc(OC)cc(-c2c(-c3cccs3)c3cc(-c4ccc(OC)c(OC)c4)ccc3n2C)c1	?	9.2µM*	1%	?	-17	-11%
CCOc1ccc(CN(C)C(=O)NNC(=O)c2ccc(C)cc2)cc1OC	-10%	1%	-3%	8%	12	-1%
COc1ccc(C(=O)n2nnc3ccccc32)cc1OC	-27%	?	-4%	-4%	24	-13%
CN(C)CCn1c(=O)n(Cc2ccccc2)c(=O)c2c3c(sc21)CCCCC3	?	-7%	?	?	-64*	2%
CCOc1ccc(N2CC(C(=O)NC3CCCC3)CC2=O)cc1 (stereo not drawn)	-1%	-18%	19%	27%	14	-3%
O=C(NCCc1nnc2ccc(NCc3cccnc3)nn12)c1ccccc1F	-3%	6%	2%	-1%	6	7%
CC(=O)Nc1ccc(C(=O)OCC(=O)N2CCC(Cc3ccccc3)CC2)cc1	-28%	-23%	0%	-1%	-3	6.5µM*
C#CCOCCOCCOCCNc1nc(N2CCOCC2)nc(N2CCN(C(=O)CCCCCCCCCCNC(=O)[C@@H]([C@H](C)CC)n3cc(CCCCCN)nn3)CC2)n1	?	?	-24%	-20%	2	?
O=C(NCC1CC1)c1cc2c(c(-c3cccc(-c4ccccc4F)c3)n1)[C@@H](CCO)N(C(=O)CC1CC1)C2	?	21µM*	?	21µM*	-59*	·
COc1ccc(-c2coc3c(C(=O)Nc4cccc(NS(C)(=O)=O)c4)cccc23)c(C)c1	21µM*	?	?	?	-15	·
CCCn1c2ccccc2c2cnn(CC(=O)NCCN(CC)CC)c(=O)c21	?	-20%	?	?	-91*	11%
COc1cccc(C(=O)N2CCC[C@H]2C(=O)N2CCC[C@H]2C(=O)NCc2ccc(F)cc2F)c1	?	-27%	7%	11%	26	·
CCN(CC)S(=O)(=O)c1ccc2oc(C(=O)NCc3ccccc3OC)c(C)c2c1	10µM*	7.3µM*	·	·	·	·
CCN(CC(=O)NCc1cccs1)C(=O)c1cccc(S(=O)(=O)NCc2ccccc2)c1	-21%	-13%	20%	1%	-12	7%
Cc1ccccc1-c1ccc2ncnc(NCCN3CCOCC3)c2c1	7.3µM*	5.8µM*	·	·	·	·
O=C(N/N=C/c1cc(Br)cc(Cl)c1O)c1ccc2c(c1)OCO2	1µM*	0.82µM*	?	?	74	·
O=C(Nc1ccc(S(=O)(=O)Nc2nccs2)cc1)c1cc(-c2ccccc2)nc2ccccc12	?	?	?	?	-29	-5%
CC(C)CNC(=O)C1C(=O)Nc2ccccc2C(=O)N1C1CCCCC1 (stereo not drawn)	-7%	3%	-11%	-10%	-11	·
Cc1ccc(C(=O)NC2=NC(c3ccc(C)cc3)CC(=O)N2)cc1 (stereo not drawn)	-2%	-7%	·	·	·	·
SMILES	DT40 TDP1 no CPT	TDP1 cell CPT	HT1080 IDH1KD tx	HT1080-NT tox	IL1B secr inh	ELG1 DNA repair
Cc1cccc(C)c1NC(=O)C(c1ccc(-c2ccccc2)cc1)n1c(=O)c(-c2ccco2)nc2ccccc21 (stereo not drawn)	?	?	-20%	-27%	9	·
COC(=O)c1cc(CN2CCN(c3ccccc3C)CC2)ccc1O	?	?	?	-9%	1	23µM*
COc1ccc(C(=O)NCCc2ccc(F)cc2)cc1OC	-19%	-1%	-3%	-2%	14	?
O=S(=O)(NCC1CCN(c2ccc(S(=O)(=O)N3CCOCC3)cc2)CC1)c1ccc(F)cc1	21µM*	23µM*	-17%	-22%	-5	?
CN(CC1CCCN(CCc2cccc(C(F)(F)F)c2)C1)C(=O)c1cc2ccccc2o1 (stereo not drawn)	13µM*	?	-12%	-1%	-60*	-26%
COC(=O)CCN(Cc1ccccc1)S(=O)(=O)c1ccccc1Br	?	-3%	4%	12%	37	-3%
Cc1c(N2C(=O)c3ccc(F)cc3C2=O)c(=O)n(-c2ccccc2)n1C	2%	4%	14%	0%	-9	-1%
C=CC[n+]1c(/C=C2\C=Cc3cc(C)ccc3N2CC)ccc2ccccc21	0.073µM*	0.18µM*	13µM*	?	-88*	?
CNS(=O)(=O)c1ccc(NC(=O)c2ccoc2C)cc1	-26%	-2%	0%	1%	-8	?
O=C1C(CN2CCCC2)CCCC1CN1CCCC1 (stereo not drawn)	0.52µM*	0.52µM*	?	7%	-8	·
O=C1C(Cc2ccccc2)Nc2ncnc(N3CCN(c4ccccc4)CC3)c2N1Cc1ccccc1 (stereo not drawn)	18µM*	?	0%	-30%	-59*	2%
O=C(NC1CCS(=O)(=O)C1)c1ccc(S(=O)(=O)N2CCCCC2)cc1 (stereo not drawn)	3%	1%	8%	-2%	6	-9%
Cn1ccnc1/C(=N\NC(=O)c1ccccc1)c1cccc([N+](=O)[O-])c1	?	3%	-2%	-15%	-51*	7%

Screens deposited in PubChem BioAssay by National Center for Advancing Translational Sciences (NCATS).
